# Most compounds without a hit are left out; they make up all but 32% or so of the library.
# PostGolgi ctrl: growth of the yeast control strain, post-Golgi counter-screen | efflux-deficient yeast background strain, growth absorbance A615, 16 h | AID 738 | inhibition, % at 10 µM | 98,000 tested, 5% active
# CYP2C19 inh: human CYP2C19 inhibition; P33261; CYP2C19 Supersomes, luciferin-H EGE luminescence, 30 min; inhibition, % at 5 µM; 96,000 tested, 21% active; AID 778;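 active means CYP2C19 inhibition above a set limit at 5 µM in the primary screen, cut at about 50% in these data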
# CYP2C9 activ: increases human cytochrome P450 2C9 activity. P11712. recombinant CYP2C9, luciferin-H conversion, luminescence; hits give high values; factor 1 = untreated enzyme, 0 = blocked. activation factor at 5 µM. 96,000 tested, 1.4% active. AID 1024;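 active means activation factor of 2 or more for CYP2C9 at a 5 µM dose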
# CYP2C19 act: increases human CYP2C19 enzyme activity; 96,000 tested, under 10 active; activation factor at 5 µM; AID 1025; recombinant CYP2C19, luciferin-H EGE luminescence; hits give high values; 0 = fully inhibited enzyme, 1 = untreated enzyme;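 active means activation factor of at least 2 at 5 µM in the primary screen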
# PostGolgi yeast: growth inhibition of a yeast mutant, post-Golgi transport screen | post-Golgi transport phenotypic cell assay | inhibition, % at 10 µM | 98,000 tested, 0.9% active;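 further: yeast cells grown in 1536-well plates; yeast grown about 18 h at 30C before absorbance read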
# CYP2C9 inhib: human CYP2C9 inhibition | CYP2C9 Supersomes, luciferin-H conversion, luminescence | inhibition, % at 5 µM | 96,000 tested, 20% active;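 active means blocking of liver enzyme CYP2C9 beyond about 50% at 5 µM, limit read from the data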
# Hits are given with their value; 0 = inactive; - = no result given. Unless noted, no stated cut-off is given here; in the data, active means inhibition above about 30%; inactive means the rest.
SMILES,PostGolgi ctrl,CYP2C19 inh,CYP2C9 activ,CYP2C19 act,PostGolgi yeast,CYP2C9 inhib
COc1ccc2oc(-c3ccc(C)c(NC(=O)c4ccc(N5CCOCC5)c([N+](=O)[O-])c4)c3)nc2c1,0,0,0,0,0,0
Cc1ccc(C)c(NS(=O)(=O)c2cc(C(=O)NCc3ccco3)ccc2C)c1,0,60.5,0,0,0,82.9
CCC1Sc2ccccc2N(CC(=O)NCCC(C)C)C1=O (stereo not given),0,0,0,0,0,0
COc1ccccc1NC(=O)CN(c1ccc(C23CC4CC(CC(C4)C2)C3)cc1)S(C)(=O)=O,0,0,0,0,0,64
CCCc1n[nH]c2c1C(=O)C(C(=O)OC)C(C)(C)C2 (stereo not given),0,86,0,0,0,0
COc1ccccc1CNC(=O)c1c(-c2ccccc2)nn(-c2ccccc2)c1C,0,0,0,0,0,0
COc1ccc(NC(=O)c2c(NC(=O)CNCc3ccco3)sc3c2CCC3)c(OC)c1,0,77,0,0,0,97
O=c1cc(-c2c(F)c(F)c(F)c(F)c2F)oc2c(F)c(F)c(F)c(F)c12,64,0,0,0,54,0
O=C(CNS(=O)(=O)c1ccc(Br)s1)N1CCCC1,0,64,0,0,0,0
COc1ccc(-c2noc(-c3ccccc3F)n2)cc1,0,0,0,0,0,59
Cc1c(OCc2ccccc2)c(=O)ccn1Cc1ccc(Cl)cc1,43.3,0,0,0,0,57.3
CC1=C(C#N)C(c2ccc3ncccc3c2)C(C#N)=C(C)N1,0,83,0,0,0,69
CN(C)CCCNCC(=O)Nc1ccccc1N1CCOCC1,0,0,0,0,0,67
CCCn1nnnc1NCc1ccccc1OCc1ccc(F)cc1,0,88,0,0,0,89
FC(F)(F)c1nc(N2CCN(c3ccccc3)CC2)nc2c1CCCCC2,0,0,0,0,0,0
O=C(NCC1CCCO1)C1CC(c2ccc(Cl)c(Cl)c2)=NO1 (stereo not given),0,0,2.5,0,0,0
COCCCN1C(=O)c2ccc(C(=O)NCc3ccco3)cc2C1=O,0,0,0,0,0,0
COc1ccc(OC)c(NC(=O)CSC2=NCCS2)c1,0,0,0,0,0,0
CC1(C)C(N(O)C(=O)Nc2ccccc2)N(c2cccc(Cl)c2)C(=O)N1O (stereo not given),0,0,0,0,0,73
CCOc1ccc(S(=O)(=O)Nc2ccc(C(=O)N/N=C(\C)c3ccc(-n4ccnc4)cc3)cc2)cc1,0,99,0,0,0,99
COc1cc(/C=N\NC(=O)c2sc(N)nc2C)cc(OC)c1OC,0,0,0,0,0,0
Cc1c(Cl)cnc(NC(=O)COC(=O)C(NC(=O)c2ccco2)C(C)C)c1Cl (stereo not given),0,77,0,0,0,0
O=C(Nc1nc(N2C(=O)c3ccccc3C2=O)n(-c2ccccc2)n1)c1ccc(Cl)cc1,35,0,0,0,0,0
CCOC(=O)Cc1c(C)c2c(O)cc(O)cc2oc1=O,0,0,0,0,0,0
CN(C)CCN(Cc1ccccc1)c1nccc(N(C)C)c1C#N,0,0,0,0,0,0
SMILES,PostGolgi ctrl,CYP2C19 inh,CYP2C9 activ,CYP2C19 act,PostGolgi yeast,CYP2C9 inhib
CCOc1ccc(N2CSC3=C(C#N)C(c4ccco4)CC(=O)N3C2)cc1 (stereo not given),0,0,0,0,0,0
CC1CC(C)CN(c2oc(-c3ccccc3Cl)nc2C#N)C1 (stereo not given),0,0,0,0,0,0
O=C(CN1CCC(n2nnc3cc(F)ccc32)CC1)NC1CCCCC1,0,58,0,0,0,60
CCc1ccc(NC(=O)CSc2nnc(Cc3cccn3C)n2-c2ccc(OC)cc2)cc1,0,52,0,0,0,85
CCOc1ccccc1CNC(=O)c1cc2oc3ccccc3c2n1CC,31,66,0,0,0,0
COc1ccc(OC)c(NC(=O)Cn2c(=O)n(CC(=O)NCc3ccco3)c(=O)c3ccccc32)c1,0,0,0,0,0,0
CCOC(=O)c1c(-c2ccccc2)nc2c(C)cccn12,0,0,0,0,0,0
Cc1cc(C)n2c(SCc3ccc(Cl)cc3Cl)nnc2n1,36,70,0,0,0,0
Cc1cccc(N2CCN(C(=O)CCn3c(=S)[nH]c4cc5c(cc4c3=O)OCO5)CC2C)c1 (stereo not given),0,0,0,0,0,53

# From PubChem
